# According to PubChem BioAssay (NCATS):
# Several values for one entry are separate records, joined by “and”; a condition that tells them apart may be missing. Equal entries are not always repeated. Inconclusive results are not listed. Where a call stands in place of a potency, no number is given. The source holds several records for some structures; these can differ, active in one and inactive in another. Activity calls are given as the source filed them. Unless noted, calls follow the shape of the dose curve; as a rule, active = well fitted curve in the direction sought with a large enough effect; inconclusive = small, poorly fitted or top-dose-only effect, or another doubt; inactive = no such curve, though single readings can be large; an effect the other way counts as inactive or inconclusive.
# Columns and labels:
# [1] = Primary qHTS for small molecule stabilizers of the endoplasmic reticulum resident proteome: Secreted ER Calcium Modulated Protein (SERCaMP) assay (AID 1508630)
# Summary of the method: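 The SH-SY5Y reporter protocol was run at 3 concentrations up to 38.3 uM (primary) or 11 concentrations (follow-up): 16 h compound, 100 nM thapsigargin for 4 h, then extracellular luciferase luminescence.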
# [2] = A High-Content qHTS Against Drug Library for the Identification of Small Molecules that Inhibit DYT1 Early Onset Primary Dystonia-Associated Cell Pathology (AID 1645839; calls by dose curve; also: potency is read from the fitted curve at half-maximal effect; as to % pathology change, negative = correction: series mostly up to about 46 µM)
# Summary of the method: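 Cells were seeded and left for 24 h, then dosed with compound alongside tetracycline induction of mutant EGFP-TorsinA. They were incubated for 48 h, fixed in 4% paraformaldehyde, permeabilized and imaged for mislocalization (%pathology) and cell count.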
# [3] = target: Cytochrome P450 2C9 (Homo sapiens) (UniProt P11712); assay: Cytochrome P450 family 2 subfamily C member 9 (CYP2C9) small molecule antagonists: luciferase biochemical (cell-free) qHTS assay (AID 1645842; active = well fitted curve in the direction sought with a large enough effect in the repeat runs; an effect the other way counts as inactive or inconclusive; also: nearly all actives have a fitted effect of over 55% in size; also: potency is read from the fitted curve at half-maximal effect; as to activity change, negative = inhibition: series mostly up to about 57 µM)
# Summary of the method: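 P450-Glo CYP2C9 system: proluciferin substrate with enzyme in mix containing 0.4% BSA, 10 min at room temperature, then NADPH regeneration solution added and incubated 1 h at 37C. Detection reagent stopped reaction; luminescence read after 20 min as RLU.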
# Papain (Carica papaya) = Papain (Carica papaya) (UniProt P00784); assay: Primary qHTS assay for inhibitors of the protease papain (AID 1645873);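 also: papain turnover of Z-FR-AMC read as the AMC fluorescence gain over 10 min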; also: potency is read from the fitted curve at half-maximal effect; as to activity change, negative = inhibition: series mostly up to about 50 µM
# [4] = Primary qHTS for inhibitors of nuclear receptor binding SET domain protein 2 (NSD2) in an isogenic RCH-ACV NSD2 p.E1099K mutant (9B) (AID 1645876); also: nearly all actives have a fitted effect of over 70% in size; also: potency is read from the fitted curve at half-maximal effect
# [5] = target: Cytochrome P450 2D6 (Homo sapiens) (UniProt P10635); assay: Cytochrome P450 family 2 subfamily D member 6 (CYP2D6) small molecule antagonists: luciferase biochemical (cell-free) qHTS assay (AID 1645840; active = well fitted curve in the direction sought with a large enough effect in the repeat runs; an effect the other way counts as inactive or inconclusive; also: nearly all actives have a fitted effect of over 55% in size; also: potency is read from the fitted curve at half-maximal effect; as to activity change, negative = inhibition: series mostly up to about 57 µM)
# Summary of the method: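 P450-Glo CYP2D6 system: proluciferin substrate converted by enzyme to luciferin, read by luminescence proportional to activity. Enzyme-substrate mix with compound 10 min at room temperature, then NADPH regeneration 1 h before detection reagent.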
# Chain of Cytochrome P450 2D6 (Homo sapiens) (P10635 whole entry, looked up): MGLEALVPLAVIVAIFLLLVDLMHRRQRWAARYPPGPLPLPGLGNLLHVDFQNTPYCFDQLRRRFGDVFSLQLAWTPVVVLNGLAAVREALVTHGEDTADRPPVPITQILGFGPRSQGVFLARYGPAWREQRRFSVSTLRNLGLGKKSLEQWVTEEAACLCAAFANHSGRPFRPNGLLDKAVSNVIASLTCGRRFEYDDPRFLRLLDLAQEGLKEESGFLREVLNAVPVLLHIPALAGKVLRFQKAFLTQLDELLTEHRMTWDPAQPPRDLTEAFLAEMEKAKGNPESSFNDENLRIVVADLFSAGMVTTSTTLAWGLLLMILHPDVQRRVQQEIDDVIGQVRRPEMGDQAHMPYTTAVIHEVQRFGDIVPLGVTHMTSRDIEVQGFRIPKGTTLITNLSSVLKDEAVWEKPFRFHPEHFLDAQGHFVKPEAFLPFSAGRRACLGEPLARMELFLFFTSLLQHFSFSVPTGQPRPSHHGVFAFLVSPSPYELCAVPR
# Chain of Papain (Carica papaya) (P00784 whole entry, looked up, the tested form may be a part): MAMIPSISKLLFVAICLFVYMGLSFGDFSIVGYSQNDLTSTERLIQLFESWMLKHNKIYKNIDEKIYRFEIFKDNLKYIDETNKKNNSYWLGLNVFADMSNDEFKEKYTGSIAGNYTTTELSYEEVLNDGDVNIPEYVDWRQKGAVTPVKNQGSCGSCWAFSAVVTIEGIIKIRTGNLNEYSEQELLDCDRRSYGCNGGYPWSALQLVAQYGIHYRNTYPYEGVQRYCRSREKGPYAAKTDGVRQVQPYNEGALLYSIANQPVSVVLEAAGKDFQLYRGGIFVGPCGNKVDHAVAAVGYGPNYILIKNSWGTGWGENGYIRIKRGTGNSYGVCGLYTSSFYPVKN
# Chain of Cytochrome P450 2C9 (Homo sapiens) (P11712 whole entry, looked up): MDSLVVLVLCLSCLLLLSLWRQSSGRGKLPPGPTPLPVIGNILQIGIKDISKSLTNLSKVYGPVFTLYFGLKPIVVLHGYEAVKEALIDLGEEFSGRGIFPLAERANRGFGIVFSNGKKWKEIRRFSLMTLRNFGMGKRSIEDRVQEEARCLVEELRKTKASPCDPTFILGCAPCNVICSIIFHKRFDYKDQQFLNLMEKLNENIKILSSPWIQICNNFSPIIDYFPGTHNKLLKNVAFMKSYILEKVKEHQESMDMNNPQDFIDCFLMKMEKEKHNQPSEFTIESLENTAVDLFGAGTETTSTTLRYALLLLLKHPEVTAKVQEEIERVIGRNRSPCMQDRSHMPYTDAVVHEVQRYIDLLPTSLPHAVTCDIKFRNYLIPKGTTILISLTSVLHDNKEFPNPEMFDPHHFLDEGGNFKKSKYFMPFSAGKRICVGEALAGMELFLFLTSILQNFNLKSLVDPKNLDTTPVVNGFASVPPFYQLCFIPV
smiles,measurement,setting,value
CC(C(O)c1ccc(O)cc1)N1CCC(Cc2ccccc2)CC1 (stereo not given),Potency,[1],inactive
same,Potency,[2],inactive
same,Potency,[3],inactive
same,Potency,Papain (Carica papaya),inactive
O=C(O)CN1C(=O)c2cccc3cccc(c23)C1=O,Potency,[1],inactive
same,Potency,[2],inactive
same,Potency,[3],inactive
same,Potency,[4],inactive
C[C@H](NC(CCc1ccccc1)C(=O)O)C(=O)N1CCC[C@H]1C(=O)O (stereo not given in full),Potency,[1],inactive
same,Potency,[2],inactive
same,Potency,[3],inactive
same,Potency,Papain (Carica papaya),inactive
same,Potency,[4],inactive
CC(=O)OCC(=O)[C@@]1(O)CC[C@H]2[C@@H]3CCC4=CC(=O)CC[C@]4(C)[C@H]3C(=O)C[C@@]21C,Potency,[1],inactive
same,Potency,[2],inactive
same,Potency,Papain (Carica papaya),inactive
same,Potency,[4],inactive
O=C1Nc2ccc(Cl)cc2[C@@](C#CC2CC2)(C(F)(F)F)O1,Potency,[1],inactive
same,Potency,[5],27.5 µM (active)
same,Potency,[3],17.4 µM (active)
same,Potency,[4],18.6 µM (active)
CCCCCCCCCCCCCCCC(=O)NCCO,Potency,[1],inactive
same,Potency,[2],inactive
same,Potency,[4],inactive
CCN(CC)CCCC(C)Nc1c2ccc(Cl)cc2nc2ccc(OC)cc12 (stereo not given),Potency,[1],inactive
same,Potency,[5],0.0776 µM (active)
same,Potency,[3],inactive
same,Potency,Papain (Carica papaya),17.8 µM (active)
same,Potency,[4],7.42 µM (active)
O=C(O)c1ccccc1O,Potency,[1],inactive
same,Potency,[2],inactive
same,Potency,[4],inactive
N=c1c[n+](N2CCOCC2)[n-]o1,Potency,[1],inactive
same,Potency,Papain (Carica papaya),inactive
OC[C@H]1O[C@@H](O[C@@H]2[C@@H](CO)O[C@](O)(CO)[C@H]2O)[C@H](O)[C@@H](O)[C@H]1O,Potency,[1],inactive
same,Potency,[2],inactive
same,Potency,[4],inactive
CC1=C(/C=C/C(C)=C/C=C/C(C)=C/C(=O)O)C(C)(C)CCC1,Potency,[1],inactive
same,Potency,Papain (Carica papaya),inactive
same,Potency,[4],21.1 µM (active)
COc1ccc2cc1Oc1ccc(cc1)C[C@H]1c3c(cc4c(c3Oc3cc5c(cc3OC)CCN(C)[C@@H]5C2)OCO4)CCN1C,Potency,[1],inactive
same,Potency,[5],17.4 µM (active)
same,Potency,[4],8.41 µM (active) and 9.16 µM (active)
CCOC(=O)c1ccc(O)cc1,Potency,[1],inactive
same,Potency,[2],inactive
same,Potency,[4],inactive
NC1CCN(c2cccc(Cl)n2)CC1,Potency,[1],inactive
same,Potency,[5],1.55 µM (active)
same,Potency,[3],inactive
same,Potency,[4],inactive
CCCc1c(OCCCCc2nn[nH]n2)ccc(C(C)=O)c1O,Potency,[1],inactive
same,Potency,[3],0.138 µM (active)
CCOc1nc2cccc(C(=O)O)c2n1Cc1ccc(-c2ccccc2-c2nn[nH]n2)cc1,Potency,[1],inactive
same,Potency,[2],inactive
same,Potency,[4],inactive
Nc1ncnc2c1ncn2[C@@H]1O[C@H](CO)[C@@H](O)[C@H]1O,Potency,[1],inactive
same,Potency,[2],inactive
same,Potency,Papain (Carica papaya),inactive
same,Potency,[4],9.44 µM (active) and inactive
CC[C@H]1CN2CCc3cc(OC)c(OC)cc3[C@@H]2C[C@@H]1C[C@H]1NCCc2cc(OC)c(OC)cc21,Potency,[1],inactive
same,Potency,[5],inactive
same,Potency,[3],inactive
same,Potency,Papain (Carica papaya),inactive
same,Potency,[4],84.1 nM (active) and 132 nM (active)
NC(=O)NNc1ccccc1,Potency,[1],inactive
same,Potency,[4],inactive
CCCCOC(=O)c1ccc(O)cc1,Potency,[2],inactive
OCCN1CCN(CCCN2c3ccccc3Sc3ccc(Cl)cc32)CC1,Potency,[1],inactive
same,Potency,[2],3.98 µM (active)
same,Potency,Papain (Carica papaya),inactive
same,Potency,[4],8.41 µM (active)
CC1=C(CC(=O)O)c2cc(F)ccc2/C1=C\c1ccc(S(C)=O)cc1 (stereo not given),Potency,[1],inactive
same,Potency,[2],inactive
same,Potency,Papain (Carica papaya),inactive
CN(C)CCCN1c2ccccc2Sc2ccc(Cl)cc21,Potency,[1],inactive
same,Potency,Papain (Carica papaya),inactive
same,Potency,[4],15 µM (active)
O=C(O)c1ccccn1,Potency,[1],inactive
same,Potency,[2],inactive
same,Potency,[4],inactive
NC(=O)c1ncn([C@@H]2O[C@H](CO)[C@@H](O)[C@H]2O)n1,Potency,[1],inactive
same,Potency,[2],inactive
same,Potency,Papain (Carica papaya),inactive
CC(C)NC[C@H](O)c1ccc(O)c(O)c1,Potency,[1],inactive
same,Potency,Papain (Carica papaya),1.12 µM (active) and inactive
CC(COc1ccccc1)NC(C)C(O)c1ccc(O)cc1 (stereo not given),Potency,[1],inactive
same,Potency,[2],inactive
same,Potency,[4],inactive
Cc1cc(N)c2ccccc2[n+]1CCCCCCCCCC[n+]1c(C)cc(N)c2ccccc21,Potency,[1],inactive
same,Potency,[5],5.35 µM (active)
same,Potency,[3],inactive
same,Potency,Papain (Carica papaya),15.8 µM (active)
same,Potency,[4],2.9 µM (active)
Cc1ncc([N+](=O)[O-])n1CC(O)CCl (stereo not given),Potency,[1],inactive
same,Potency,[2],inactive
same,Potency,[4],inactive
COc1ccc(Cl)cc1C(=O)NCCc1ccc(S(=O)(=O)NC(=O)NC2CCCCC2)cc1,Potency,[1],inactive
same,Potency,[2],inactive
same,Potency,[4],inactive
C/C(=C(\CCOP(=O)(O)O)SC(=O)c1ccccc1)N(C=O)Cc1cnc(C)nc1N,"activity change, negative = inhibition",[1],-22.1% [at 3.88 µM] (inactive)
same,"% pathology change, negative = correction",[2],-4.46% [at 4.63 µM] (inactive)
same,"activity change, negative = viability loss",[4],9.34% [at 4.96 µM] (inactive)
CN1[C@@H]2CC(OC(=O)[C@H](CO)c3ccccc3)C[C@H]1[C@@H]1O[C@@H]12 (stereo not given in full),Potency,[2],inactive
COc1ccc2c(c1)C(=O)N(CCc1ccc(S(=O)(=O)NC(=O)NC3CCCCC3)cc1)C(=O)C2(C)C,Potency,[1],inactive
same,Potency,[3],13.8 µM (active)
